# Only some compounds are listed: those with a hit (about 7.3% of all), similar ones and a draw of the others.
# SMN2 splice enh: enhancers of SMN2 splice variant expression. HEK293 SMN2-luciferase splicing reporter, luminescence, 30-36 h. Potency, µM (doses to about 46.1 µM), usual class: activators. 2.8% of 210,000 active; further: nearly all actives have a fitted effect of over 55% in size
#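 qHTS luciferase splicing reporter: luminescence rises when SMN2 exon 7 is included in transfected HEK293 cells. Compound exposure lasted 30-36 h at 37C, with 4.5 mM final sodium butyrate as control, followed by a ONE-Glo read.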
# NPC1 prom act: activates the NPC1 promoter; Huh7 NPC1 promoter luciferase reporter, 24 h; AID 485313; 2.4% of 320,000 active; Potency, µM (top dose mostly 9.22 µM), usual class: activators; further: nearly all actives have a fitted effect of over 60% in size
#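 In 1536-well qHTS, Huh7 cells harboring an NPC1 promoter–luciferase construct received compound for 24 h; activation was quantified by luminescence following luciferase reagent addition.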
# FLuc modulator: counter-screen for miR-21 project: firefly luciferase inhibitors or activators; AID 588342; purified FLuc, Km substrates, luminescence inhibition; P08659; Potency, µM (highest dose often 57.5 µM), hits mostly inhibitors; 6.9% of 360,000 active; further: nearly all actives have a fitted effect of over 55% in size
# Target sequence (P08659 whole entry, looked up): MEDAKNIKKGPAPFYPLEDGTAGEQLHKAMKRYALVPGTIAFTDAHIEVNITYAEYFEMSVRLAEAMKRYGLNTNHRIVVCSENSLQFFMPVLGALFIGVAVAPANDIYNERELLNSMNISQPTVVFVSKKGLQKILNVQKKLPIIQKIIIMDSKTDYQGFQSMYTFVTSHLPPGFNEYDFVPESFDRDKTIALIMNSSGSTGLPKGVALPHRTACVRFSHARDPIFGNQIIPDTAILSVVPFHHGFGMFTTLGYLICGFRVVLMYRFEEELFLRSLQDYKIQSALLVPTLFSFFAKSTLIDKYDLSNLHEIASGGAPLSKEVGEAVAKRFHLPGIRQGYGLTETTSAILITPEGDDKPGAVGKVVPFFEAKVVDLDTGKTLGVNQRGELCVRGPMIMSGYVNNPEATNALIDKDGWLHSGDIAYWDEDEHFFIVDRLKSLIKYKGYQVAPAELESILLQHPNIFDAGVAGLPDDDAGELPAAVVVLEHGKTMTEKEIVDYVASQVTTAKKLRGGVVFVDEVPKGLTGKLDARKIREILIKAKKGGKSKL
#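 Biochemical qHTS of compounds, final roughly 60 µM downward over six points, against 10 nM purified firefly luciferase using Km concentrations of substrates (10 uM D-luciferin, 10 uM ATP) in Tris acetate pH 7.5 buffer; luminescence output.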
# Rab9 prom act: Rab9 promoter activation; Huh7 Rab9 promoter-luciferase reporter, luminescence, 24 h; Potency, µM (titrated, usually from 9.22 µM), most hits filed as activators; 2.8% of 320,000 active; AID 485297; further: nearly all actives have a fitted effect of over 60% in size
#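 Stable Rab9-luc Huh7, 1500 cells/well, 2 h settle; cmpd in DMSO, 24 h, 37 °C/5% CO2; luciferase reagent 10 min RT; luminescence.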
# KinaseGlo FLuc: counter-screen: inhibitors of Kinase-Glo firefly luciferase | Q27757 | Kinase-Glo luciferase, ATP luminescence, 8 min | Potency, µM (highest dose often 38.3 µM), most hits filed as inhibitors | 0.28% of 200,000 active | AID 1379; further: nearly all actives have a fitted effect of over 60% in size
#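 Inhibition of Kinase-Glo luciferase light generation was assessed at 10 uM ATP in pH 7.2 imidazole buffer, with luminescence measured after eight minutes at ambient temperature.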
# ELG1 genotoxic: inducers of genotoxicity in HEK293T ELG1-luciferase cells; 1.3% of 330,000 active; Potency, µM (titrated, usually from 46 µM), usual class: activators; HEK293T ELG1-luciferase reporter, luminescence, 16 h; further: nearly all actives have a fitted effect of over 60% in size
#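 Step 1: seed 2,000 HEK293T ELG1-luciferase cells per well. Step 2: add compound or DMSO, incubate 16 hr at 37 °C. Step 3: ONE-Glo, 30 min at room temperature, read luminescence.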
# Hits are given with their value; – = inactive; ? = inconclusive; · = no result given; [ ] = dose if it differs, or a comment. The call rests on the fitted dose curve; in most records, active means well fitted curve in the direction sought with a large enough effect; inconclusive means small, poorly fitted or top-dose-only effect, or another doubt; inactive means no such curve, though single readings can be large; an effect the other way counts as inactive or inconclusive.
SMILES,SMN2 splice enh,NPC1 prom act,FLuc modulator,Rab9 prom act,KinaseGlo FLuc,ELG1 genotoxic
COc1ccc(C(=O)NCC2OCCc3ccccc32)cc1 (configuration not stated),–,–,15µM,–,–,–
O=C(COC(=O)c1cccnc1)Nc1cccc(Cl)c1,–,–,–,–,–,–
COc1ccc(NC(=O)c2c(C)oc3ccc(O)c(CN4CCN(Cc5ccccc5)CC4)c23)cc1,–,·,–,·,·,·
O=C(Cc1cccs1)NCc1ccccc1Br,·,?,19µM,3.98µM,·,?
COc1cccc(C2C(C(N)=O)=C(C)Nc3nc(-c4ccccc4Cl)nn32)c1 (configuration not stated),?,–,–,–,–,18µM
Cc1cc(/C=C2/C(=O)N(C)C(=S)N2C)ccc1N1CCCC1,13µM,?,4.8µM,?,–,?
CCc1ccc(C(=O)c2cn(CC(=O)Nc3cc(OC)ccc3OC)c3ccc(Cl)cc3c2=O)cc1,–,·,–,·,·,·
O=c1c2ccccc2nnn1COc1ccc(F)cc1Cl,?,?,?,2.51µM,–,?
CCN(c1cccc(C)c1)S(=O)(=O)c1cc(Br)cc2c1N(C(C)=O)C(C)C2 (configuration not stated),–,·,–,·,·,·
O=C(N/N=C/c1ccco1)Nc1ccccc1,·,3.2µM,19µM,4µM,·,?
CCN=C(N)CSS(=O)(=O)O,–[9.22 µM],·,·,·,–[7.66 µM],·
CC1=C(C(=O)Nc2ccccc2C)C(c2cccs2)n2nc(SCc3ccccc3)nc2N1 (configuration not stated),–,·,–,·,·,·
Cc1cc(C)cc(OCc2ccc(C(=O)O)o2)c1,?,–,–,–,–,?
O=C(O)c1ccc(COc2ccc(/C=N/NC(=O)c3cccs3)cc2)cc1,–,–,–,–,–,–
NC(=S)n1[nH]c(-c2ccc([N+](=O)[O-])cc2)c(N=Nc2cccc(Cl)c2)c1=O,–,–,–,–,–,–
O=C(COc1ccc2ccc(=O)oc2c1)Nc1cccnc1,·,–,–,–,·,–[9.26 µM]
COc1ccc(CN=C2NN=C(c3ccc(Cl)cc3)CS2)cc1,20µM,3.55µM,7.57µM,3.55µM,–,?
Cc1c(/C=C/C(=O)c2ccccc2)cnn1C,?,?,4.8µM,?,?,?
Cc1cc(NC(=O)c2cc(C(C)C)on2)no1,?,?,15.1µM,?,–,?
COc1ccc(CC(=O)c2ccc(O)cc2O)cc1,–,?,?,?,–,?
CC(CNC(=O)c1ccc2nc(CCc3ccccc3)oc2c1)c1ccccc1 (configuration not stated),·,·,–,·,·,·
N/C(=N\OC(=O)N1CCOCC1)c1ccccc1,–,–,16.9µM,–,?,–
O=C(COc1ccccc1N1C(=O)c2ccccc2C1=O)c1ccc(Cl)cc1,–,–,–,–,–,18.4µM
CCNC(=O)NC(=O)C(C)OC(=O)C(C)(C)Oc1ccc(Cl)cc1 (configuration not stated),–,–,–,–,–,–
O=C1C(c2cccc(Br)c2)N(CCc2ccccc2)C(=O)CN1C1CCCCC1 (configuration not stated),·,·,–,·,·,·
SMILES,SMN2 splice enh,NPC1 prom act,FLuc modulator,Rab9 prom act,KinaseGlo FLuc,ELG1 genotoxic
COc1cc(Cl)ccc1OCc1cc(C(=O)NC(C)Cc2cccnc2)no1 (configuration not stated),·,?,8.49µM,?,·,–
CCc1ccc(/C=C2\Oc3cc(OC(=O)N4CCOCC4)ccc3C2=O)cc1,–,–,7.57µM,–,–,–
COc1ccc(NC(=O)CCC2COc3ccccc3O2)c(OC)c1 (configuration not stated),–,–,–,–,–,–
CCCOc1ccc(C(=O)CCC(=O)OCC(=O)Nc2cccc(S(N)(=O)=O)c2)cc1,·,–,10.7µM,–,·,–
Cc1ccccc1-c1nnc(-c2ccccc2)o1,12.6µM,?,6.75µM,3.16µM,?,9.2µM
CCOc1ccc2nc(SCC(=O)Nc3ccc4c(c3)OCCO4)[nH]c2c1,–,–,17µM,–,–,–
COc1ccc(Nc2cnn(-c3nc4ccccc4s3)c(=O)c2Cl)cc1,10µM,?,10.7µM,?,?,?
Cc1ccc(-c2ccc(/C=N/NC(=O)c3ccccc3O)o2)cc1,·,–,?,–,·,–
COC(=O)c1cc(NC(=O)c2nn(C)c3c2CSc2ccccc2-3)cc(C(=O)OC)c1,·,·,–,·,·,·
CCn1c2ccccc2c2nnc(SCC(=O)Nc3c(C)n(C)n(-c4ccccc4)c3=O)nc21,–,–,–,–,–,–
NC(=O)c1cccc2c3c([nH]c12)CCCC3,–,–,23.9µM,–,–,–
Cc1ccc2nc(CSc3nc(C)ccc3C#N)[nH]c2c1,2.51µM,?,0.536µM,0.562µM,–,–
Cc1cc(C)n(-c2nc(C)c(C)c(=O)n2CC(=O)Nc2ccc(OC(F)(F)F)cc2)n1,·,·,–,·,·,·
COc1ccc(Cl)cc1NC(=O)COC(=O)C1CCCCC1,·,–,15.1µM,–,·,–
Cc1ccccc1OCC(=O)Nc1nc2ccccc2[nH]1,18µM,?,3.4µM,2.2µM,–,–
CC(C)C(C(=O)O)N1C(=O)/C(=C/C=C/c2ccco2)SC1=S (configuration not stated),–,–,–,–,–,–
CC(C)(C)c1ccc(OCc2ccc(C(=O)NCc3cccnc3)o2)cc1,?,2.82µM,16.9µM,1.26µM,–,?
Cc1c(C(=O)N2CCCC(C(F)(F)F)C2)oc2ccccc12 (configuration not stated),·,–,?,–,·,–
O=C(NNC(=S)NCc1ccccc1)c1ccc2c(c1)OCO2,–,–,–,–,–,–
S=C(NCCc1ccccc1)NCCc1ccccc1,13µM,4.5µM,15µM,4.5µM,–,?
O=C1/C(=C\c2ccco2)SC(=S)N1c1ccc(O)cc1,–,–,?,–,–,–
CC1(c2ccc([N+](=O)[O-])cc2)Nc2ccccc2S1 (configuration not stated),·,?,21µM,?,·,?
CC1(C)Cc2nc3sc(C(=O)NCCO)c(N)c3cc2CO1,?,–,27µM,–,–,–
O=C(Nc1c(C(=O)N2CCN(c3ccccc3)CC2)oc2ccccc12)c1ccc(Br)o1,·,·,–,·,·,·
CCOC(=O)c1sc(NC(C)=O)cc1C,–,–,–,–,–,–
SMILES,SMN2 splice enh,NPC1 prom act,FLuc modulator,Rab9 prom act,KinaseGlo FLuc,ELG1 genotoxic
COc1ccc(CNC(=O)Cn2c(=O)nc(-c3ccccc3F)c3cc(Cl)ccc32)cc1OC,·,·,–,·,·,·
Cc1ccc(-c2nn3c(C)nnc3c3ccccc23)cc1S(=O)(=O)NC(C)(C)CO,?,–,–,–,–,21µM
O=C(N/N=C/c1cccs1)c1c[nH]c2ccccc12,11µM,3.2µM,6µM,2.8µM,–,?
CN(Cc1nccs1)C(=O)c1cc(COc2cccc3cnccc23)on1,·,–,–,–,·,–
O=C(OCC(=O)N1CCN(c2ccccc2)CC1)c1cnc(Cl)c(Cl)c1,–,–,–,–,–,–
COC(=O)c1ccccc1NC(=O)CSc1nnc2cc(C)c3cc(C)cc(C)c3n12,·,·,–,·,·,·

# Source: PubChem (National Center for Advancing Translational Sciences (NCATS))
